# Measurements reported in PubChem BioAssay.
# Legend:
# PEG-3 [1] = target: PEG-3 (UniProt Q6IN02); test: Peg3 promoter luciferase inhibitors, potency, dose response, cell-based, HeLa, CREF/GAPDH counter-screen panel (AID 624167); details: CREF/GAPDH counter-screens; HeLa PEG-Prom luciferase reporter, overnight, run 1, dose range 1, at 100 µM (top of the series) unless noted
# PEG-3 [2] = target: PEG-3 (UniProt Q6IN02); test: as above; details: CREF/GAPDH counter-screens; HeLa PEG-Prom luciferase reporter, overnight, run 2, dose range 1, at 100 µM (top of the series) unless noted
# [3] = target: Tumor necrosis factor receptor superfamily member 10B (Homo sapiens) (UniProt O14763); test: caspase-8 TRAIL sensitization, hit retest, confirmation, cell-based, NB7+caspase-8, with/without TRAIL, luminescence panel (AID 651596); details: NB7 neuroblastoma + caspase-8, TRAIL sensitization, luminescence viability, with TRAIL, mean of runs, at 10 µM, stronger effect = higher value
# Chain of Tumor necrosis factor receptor superfamily member 10B (Homo sapiens) (O14763 whole entry, looked up): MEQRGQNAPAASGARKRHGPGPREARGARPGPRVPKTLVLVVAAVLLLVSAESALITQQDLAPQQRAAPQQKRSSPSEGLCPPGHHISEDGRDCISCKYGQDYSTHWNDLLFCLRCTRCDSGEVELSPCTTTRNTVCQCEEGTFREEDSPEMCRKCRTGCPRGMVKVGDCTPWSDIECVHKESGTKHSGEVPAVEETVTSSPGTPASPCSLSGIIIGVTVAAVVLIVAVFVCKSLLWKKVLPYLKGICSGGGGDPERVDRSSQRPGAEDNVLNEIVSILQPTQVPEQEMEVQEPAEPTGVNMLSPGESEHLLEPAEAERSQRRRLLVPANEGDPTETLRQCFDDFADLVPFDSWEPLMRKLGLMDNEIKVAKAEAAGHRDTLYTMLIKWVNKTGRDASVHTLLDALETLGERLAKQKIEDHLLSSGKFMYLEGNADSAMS
# [4] = as above; details: NB7 neuroblastoma + caspase-8, without TRAIL, luminescence viability, without TRAIL, mean of runs, at 10 µM
# Rat fibroblasts (CREF) [5] = test: Peg3 promoter luciferase inhibitors, potency, dose response, cell-based, HeLa, CREF/GAPDH counter-screen panel (AID 624167); details: CREF/GAPDH counter-screens; run 1, dose range 1, at 100 µM (top of the series)
# Rat fibroblasts (CREF) [6] = test: as above; details: CREF/GAPDH counter-screens; run 2, dose range 1, at 100 µM (top of the series)
# [7] = inhibitors of PAF-induced NFkB signaling in CF airway cells, dose response, cell-based, uHTS hits, panel, cytotoxicity readout (AID 624344); details: CF bronchial epithelial cells, PAF-induced NFkB reporter inhibition, with PAF, run 1; at 79 µM (top of the series) unless noted
# [8] = as above; details: CF bronchial epithelial cells, PAF-induced NFkB reporter inhibition, with PAF, run 2; at 79 µM (top of the series) unless noted
# [9] = target: Tumor necrosis factor receptor superfamily member 10B (Homo sapiens) (UniProt O14763); test: TRAIL sensitizers in caspase-8 expressing neuroblastoma cells, dose response, NB7 cells plus caspase-8, luminescence, panel (AID 652002); details: NB7 neuroblastoma +caspase-8, TRAIL sensitization, luminescence viability, NB7+Caspase-8, with TRAIL, run 1; at 12.5 µM (top of the series)
# [10] = target: Tumor necrosis factor receptor superfamily member 10B (Homo sapiens) (UniProt O14763); test: as above; details: NB7 neuroblastoma +caspase-8, TRAIL sensitization, luminescence viability, NB7+Caspase-8, with TRAIL, run 2; at 12.5 µM (top of the series)
# [11] = as above; details: NB7 neuroblastoma +caspase-8, no TRAIL, compound-alone cytotoxicity counter-screen, luminescence viability, NB7+Caspase-8, run 1; at 12.5 µM (top of the series) unless noted
# [12] = as above; details: NB7 neuroblastoma +caspase-8, no TRAIL, compound-alone cytotoxicity counter-screen, luminescence viability, NB7+Caspase-8, run 2; at 12.5 µM (top of the series) unless noted
# Chain of PEG-3 (Q6IN02 whole entry, looked up): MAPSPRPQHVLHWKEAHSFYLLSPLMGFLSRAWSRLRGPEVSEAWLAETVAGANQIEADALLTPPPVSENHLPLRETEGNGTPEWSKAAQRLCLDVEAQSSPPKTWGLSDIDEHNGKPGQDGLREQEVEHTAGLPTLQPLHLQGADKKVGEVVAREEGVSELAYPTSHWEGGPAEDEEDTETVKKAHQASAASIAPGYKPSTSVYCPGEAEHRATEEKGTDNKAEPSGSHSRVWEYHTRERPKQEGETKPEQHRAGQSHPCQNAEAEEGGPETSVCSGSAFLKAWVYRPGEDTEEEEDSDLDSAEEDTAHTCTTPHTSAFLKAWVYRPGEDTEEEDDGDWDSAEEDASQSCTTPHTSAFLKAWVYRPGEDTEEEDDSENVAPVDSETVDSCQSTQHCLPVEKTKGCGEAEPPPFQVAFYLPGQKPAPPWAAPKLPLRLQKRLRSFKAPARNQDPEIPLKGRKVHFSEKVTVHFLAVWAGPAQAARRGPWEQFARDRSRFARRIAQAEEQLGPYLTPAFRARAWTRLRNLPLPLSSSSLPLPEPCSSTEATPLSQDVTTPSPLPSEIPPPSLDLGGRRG
smiles,measurement,setting,value
CCCC(=O)N1CCCC(c2cc(C(=O)Nc3ccccc3)no2)C1 (stereo not given),inhibition,PEG-3 [1],85.5%
same,inhibition,PEG-3 [2],90.8%
same,activity,[3],52.6%
same,activity,[4],37.5%
CS(=O)(=O)Nc1cccc(NC(=O)C2Cc3c(-c4cccc(F)c4)ccnc3O2)c1 (stereo not given),inhibition,PEG-3 [1],"77.9% [run 1, dose range 1, at 50 µM]"
same,inhibition,PEG-3 [2],85.4%
same,inhibition,Rat fibroblasts (CREF) [5],17.8%
same,inhibition,Rat fibroblasts (CREF) [6],29%
same,activity,[3],75.5%
same,activity,[4],73.2%
COCCn1c(C)cc(C2=NNC(=NC3CC3)SC2)c1C,inhibition,PEG-3 [1],99.2%
same,inhibition,PEG-3 [2],101%
same,activity,[3],91.5%
same,activity,[4],90.3%
NC(=O)c1nsc(C(=O)N(c2ccccc2F)C(C(=O)NCc2ccc(F)cc2)c2ccc(O)cc2)c1N (stereo not given),inhibition,PEG-3 [1],101%
same,inhibition,PEG-3 [2],99.2%
same,inhibition,[7],106%
same,inhibition,[8],98.8%
CCc1nccn1C(=O)c1cnn2c(C(F)F)cc(-c3ccc(C)cc3)nc12,inhibition,PEG-3 [1],99.1%
same,inhibition,PEG-3 [2],102%
same,inhibition,[7],102%
same,inhibition,[8],115%
COC(=O)C1=C(C)N(Cc2ccccc2)C(=NCCc2c[nH]c3ccccc23)N[C@H]1c1cccc(C(F)(F)F)c1,inhibition,PEG-3 [1],101%
same,inhibition,PEG-3 [2],99.9%
same,activity,[3],17.3%
same,activity,[4],44.5%
COc1cc(/C=N/O)ccc1OCc1ccc(C(=O)O)cc1,inhibition,PEG-3 [1],88.6%
same,inhibition,PEG-3 [2],90.2%
same,inhibition,Rat fibroblasts (CREF) [5],92%
same,inhibition,Rat fibroblasts (CREF) [6],91.3%
same,activity,[3],72.7%
same,activity,[4],65.7%
CC1CCN(c2ccc(-c3cccc(NC(=O)C(F)(F)F)c3)nn2)CC1,inhibition,PEG-3 [1],93.8%
same,inhibition,PEG-3 [2],94.5%
same,inhibition,Rat fibroblasts (CREF) [5],99.2%
same,inhibition,Rat fibroblasts (CREF) [6],99.5%
same,activity,[3],97.5%
same,activity,[4],97.7%
CC(=O)c1cccc(-c2ccnc3c2CC(C(=O)Nc2cccc(NS(C)(=O)=O)c2)O3)c1 (stereo not given),inhibition,PEG-3 [1],58%
same,inhibition,PEG-3 [2],65%
same,inhibition,Rat fibroblasts (CREF) [5],30%
same,inhibition,Rat fibroblasts (CREF) [6],47.2%
same,activity,[3],74.9%
same,activity,[4],73.6%
CN1OC[C@@H]2CN[C@H](c3ccc(-c4cc5ccccc5o4)cc3)C[C@@H]21,inhibition,PEG-3 [1],98%
same,inhibition,PEG-3 [2],101%
same,activity,[3],90.1%
same,activity,[4],90.9%
N/C(=N\OC(=O)c1ccccc1)C(Cc1ccccc1)C(=O)NOC(=O)c1ccccc1 (stereo not given),inhibition,PEG-3 [1],97.4%
same,inhibition,PEG-3 [2],99.1%
same,activity,[3],98%
same,activity,[4],97.8%
CN(C)c1ccc(C(C(=O)NCc2ccccc2)N(Cc2ccco2)C(=O)c2snc(C(N)=O)c2N)cc1 (stereo not given),inhibition,PEG-3 [1],21.1%
same,inhibition,PEG-3 [2],29.3%
same,inhibition,[7],109%
same,inhibition,[8],104%
COc1nc(N)c(C#N)c(-c2ccc(N(C)CCC#N)cc2)c1C#N,inhibition,PEG-3 [1],52.9%
same,inhibition,PEG-3 [2],53%
same,inhibition,[7],97.1% [at 39.5 µM]
same,inhibition,[8],84.4% [at 39.5 µM]
O=c1c2ccccc2oc2cc(C#CC3(O)CCCCC3)ccc12,inhibition,PEG-3 [1],102%
same,inhibition,PEG-3 [2],102%
same,activity,[3],87.3%
same,activity,[4],85.3%
CN1CCN(c2ccc(NC(=O)N3CCc4ccccc43)cc2)CC1,inhibition,PEG-3 [1],87.9%
same,inhibition,PEG-3 [2],92.8%
same,activity,[3],70.6%
same,activity,[4],65.9%
CCC1=C(CC2NCCc3ccccc32)CC2c3cc(OC)c(OC)cc3CCN2C1 (stereo not given),inhibition,PEG-3 [1],97.6%
same,inhibition,PEG-3 [2],99%
same,inhibition,[7],115%
same,inhibition,[8],105%
FC(F)Sc1ccc(NC(=S)NC(c2ccccc2)c2ccccc2)cc1,inhibition,PEG-3 [1],99.8%
same,inhibition,PEG-3 [2],96.5%
same,inhibition,[7],116%
same,inhibition,[8],103%
CCCCCCCCCCCCCCCC(O)C[N+](C)(C)CCO (stereo not given),inhibition,PEG-3 [1],102%
same,inhibition,PEG-3 [2],98.9%
same,activity,[3],95.8%
same,activity,[4],97.1%
Cc1cnc(NC(=O)C2CC(=O)N(c3cccc(Cl)c3)C2)s1 (stereo not given),inhibition,PEG-3 [1],97.7%
same,inhibition,PEG-3 [2],87.8%
same,inhibition,[7],94.9%
same,inhibition,[8],116%
COc1ccc(C(C(=O)NCC2CCCO2)N(Cc2cccs2)C(=O)c2snc(C(N)=O)c2N)cc1 (stereo not given),inhibition,PEG-3 [1],47.8%
same,inhibition,PEG-3 [2],28.4%
same,inhibition,[7],109%
same,inhibition,[8],101%
CCOc1cc(/C=N/N=C(N)N)ccc1OCc1ccc(Cl)cc1,inhibition,PEG-3 [1],99.3%
same,inhibition,PEG-3 [2],98.5%
same,activity,[3],70%
same,activity,[4],96.9%
O=C1CCCCC1Sc1nnc(-c2ccc3c(c2)OCO3)o1 (stereo not given),inhibition,PEG-3 [1],98.4%
same,inhibition,PEG-3 [2],95%
same,inhibition,Rat fibroblasts (CREF) [5],95%
same,inhibition,Rat fibroblasts (CREF) [6],94.3%
same,activity,[3],48.4%
same,activity,[4],35.9%
same,"activity, % sensitization",[9],19.6%
same,"activity, % sensitization",[10],16.8%
same,"activity, % sensitization",[11],29.8%
same,"activity, % sensitization",[12],21.7%
CCOC(=O)c1c(C)[nH]c(C(=O)OCC(=O)Nc2sccc2C(N)=O)c1C,inhibition,PEG-3 [1],76.2%
same,inhibition,PEG-3 [2],101%
same,activity,[3],69.8%
same,activity,[4],62.2%
Cc1cc(C)c2sc(N(CCCN(C)C)C(=O)c3ccc(S(=O)(=O)N4CCCc5ccccc54)cc3)nc2c1,inhibition,PEG-3 [1],97.5%
same,inhibition,PEG-3 [2],99.2%
same,activity,[3],31.6%
same,activity,[4],32.4%
Cc1ccc2sc(N(CCCN(C)C)C(=O)c3ccc(S(=O)(=O)N(C)Cc4ccccc4)cc3)nc2c1C,inhibition,PEG-3 [1],102%
same,inhibition,PEG-3 [2],99.1%
same,activity,[3],44%
same,activity,[4],32.9%
NC(=O)c1sc2nc3c(c(-c4ccco4)c2c1N)CCCC3,inhibition,[7],114%
same,inhibition,[8],101%
COc1ccc2c(c1OC)C(=O)N1c3ccccc3C(=O)N(c3ccccc3)C21 (stereo not given),inhibition,[7],112%
same,inhibition,[8],102%
COc1cccc(-c2ccc3ncnc(NCc4cccc(C)c4)c3c2)c1,inhibition,[7],118%
same,inhibition,[8],104%
COc1cc2c(Cc3ccccc3)cncc2cc1O,inhibition,[7],107%
same,inhibition,[8],96.3%
CC(C)CNC(=O)c1coc(=O)c(Br)c1,inhibition,[7],86%
same,inhibition,[8],63.6%
O=[N+]([O-])c1ccc(NC(=S)NCCc2ccc(F)cc2)cc1,inhibition,[7],115%
same,inhibition,[8],105%
c1cncc(-c2ccc3ncnc(NCc4ccc5c(c4)OCO5)c3c2)c1,inhibition,[7],112%
same,inhibition,[8],101%
COC(=O)N1C(=O)[C@@](c2ccc(OC)cc2)(C(C)C)N1C(=O)OC,inhibition,[7],101%
same,inhibition,[8],102%
NC(=O)c1nsc(C(=O)N(c2ccccc2)C(C(=O)NCc2ccc(F)cc2)c2ccc(O)cc2)c1N (stereo not given),inhibition,[7],102%
same,inhibition,[8],108%
COc1cccc(N2CCN(c3c(C#N)c(C(F)(F)F)nn3C)CC2)c1,inhibition,[7],111%
same,inhibition,[8],94.2%
COc1ccc(-c2ccccc2[C@H]2[C@@H]3C=CC[C@@H](C)[C@@H]3C(=O)N2Cc2ccccc2)cc1,inhibition,[7],102%
same,inhibition,[8],108%
C=C1C(=O)C23C(O)C1CCC2C12COC3(O)C(O)C1C(C)(C)CCC2O (stereo not given),inhibition,[7],87.7%
same,inhibition,[8],76.9%
C=CCn1cnc2c(c1=O)c1nc3ccccc3nc1n2/N=C/c1cc(OC)c(OC)c(OC)c1,inhibition,[7],109%
same,inhibition,[8],102%
N#Cc1c(-c2ccc(Cl)cc2)n(O)c2ccccc12,inhibition,[7],111%
same,inhibition,[8],103%
COc1cccc(/C=N/n2c(C3CCCCC3)n[nH]c2=S)c1,inhibition,[7],97.2%
same,inhibition,[8],106%
Cc1ccc(S(=O)(=O)/N=C(\CCl)N2CCOCC2)cc1,inhibition,[7],110%
same,inhibition,[8],102%
c1nc(NCc2ccc3c(c2)OCO3)c2cc(-c3ccoc3)ccc2n1,inhibition,[7],102%
same,inhibition,[8],102%
CCC1(O)C(=O)OCc2c1cc1n(c2=O)Cc2cc3cc(O)ccc3nc2-1 (stereo not given),inhibition,[7],106%
same,inhibition,[8],88.8%
COc1ccc(-c2[nH]ncc2-c2ccc3c(c2)OCCO3)c(O)c1,inhibition,[7],107%
same,inhibition,[8],114%
Cc1cc(C)c(C#N)c(SCC(=O)c2ccc(Cl)cc2Cl)n1,inhibition,[7],111%
same,inhibition,[8],101%
O=C1C=C(NC2=CC3OC(c4ccccc4)OCC3OC2=O)CCC1 (stereo not given),inhibition,[7],103%
same,inhibition,[8],111%
Cc1ccc(S(=O)(=O)Nc2ccc3cc([N+](=O)[O-])ccc3c2[N+](=O)[O-])cc1,inhibition,[7],109%
same,inhibition,[8],101%
C[C@@H]1CN([C@H](C)CO)C(=O)c2cc(NC(=O)Nc3ccc(C(F)(F)F)cc3)ccc2O[C@H]1CN(C)S(=O)(=O)c1ccc(Cl)cc1,inhibition,[7],86.7%
same,inhibition,[8],92.7%
CN(C)c1ccc(C(C(=O)NC2CCCCC2)N(Cc2ccco2)C(=O)c2snc(C(N)=O)c2N)cc1 (stereo not given),inhibition,[7],105%
same,inhibition,[8],102%
O=C(NNC(=S)Nc1cccc(C(F)(F)F)c1)c1cccc(Cl)c1,inhibition,[7],115%
same,inhibition,[8],93.8%
c1cncc(CNc2ncnc3ccc(-c4ccoc4)cc23)c1,inhibition,[7],113%
same,inhibition,[8],98.2%
Cc1cc(C)c2nc(C(F)(F)F)c(C#N)c(N)c2c1,inhibition,[7],97.7%
same,inhibition,[8],90.1%
NS(=O)(=O)c1ccc(CCNC(=O)c2ccc(C#CC3(O)CCCCC3)cc2)cc1,inhibition,[7],105%
same,inhibition,[8],102%
